Data on 1 sequence can be found in publication PMC7862700, “An all-to-all approach to the identification of sequence-specific readers for epigenetic DNA modifications on cytosine”.

What all share (test): DAPPL (digital affinity profiling via proximity ligation, sequencing); 10 mM Tris-HCl pH 7.5, 50 mM NaCl, 1 mM DTT, 4% glycerol, room temperature, 30 min; GST-TFs on glutathione beads, 16-mer random dsDNA library, 0.1% formaldehyde crosslink after washing; high values mean tight binding
One assay has as its target T1, FEV (Homo sapiens, UniProt Q99581 1-238).
T1 sequence: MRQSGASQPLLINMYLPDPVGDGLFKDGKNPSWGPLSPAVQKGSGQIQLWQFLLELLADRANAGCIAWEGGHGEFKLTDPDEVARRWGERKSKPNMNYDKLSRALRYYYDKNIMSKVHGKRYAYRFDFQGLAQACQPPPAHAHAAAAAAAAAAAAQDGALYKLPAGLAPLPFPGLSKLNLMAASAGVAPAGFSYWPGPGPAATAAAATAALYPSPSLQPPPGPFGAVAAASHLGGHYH
To be noted: protein: recombinant; tags: N-terminal GST; dsDNA, one strand shown. The method in brief: (§1)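 Binding signal is each hexamer's read frequency for a factor divided by its frequency in the tag-only sample. The factors were GST-fused human transcription factors from yeast, captured on glutathione beads, DNA-barcoded and pooled with that sample. Pools were incubated with 200 nmole of a random double-stranded 16-mer DNA library in Tris/NaCl/DTT/glycerol buffer at room temperature for 30 min, then washed, crosslinked with 0.1% formaldehyde, proximity-ligated with BsaI/T4 ligase (1 h, 37 °C), PCR-amplified and sequenced on an Illumina NextSeq500.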

The next assay deals with ETV5 (Homo sapiens, UniProt P41161 1-510). To be noted: protein: recombinant; tags: N-terminal GST; dsDNA, one strand shown. The method in brief:
as §1

A further assay deals with HSF1 (Homo sapiens, UniProt Q00613 1-529). Conditions: protein: recombinant; tags: N-terminal GST; chain copies: 3; dsDNA, one strand shown. The method in brief:
as §1

The target of a further assay is T2, SPIC (Homo sapiens, UniProt Q8N5J4 1-248).
T2 sequence: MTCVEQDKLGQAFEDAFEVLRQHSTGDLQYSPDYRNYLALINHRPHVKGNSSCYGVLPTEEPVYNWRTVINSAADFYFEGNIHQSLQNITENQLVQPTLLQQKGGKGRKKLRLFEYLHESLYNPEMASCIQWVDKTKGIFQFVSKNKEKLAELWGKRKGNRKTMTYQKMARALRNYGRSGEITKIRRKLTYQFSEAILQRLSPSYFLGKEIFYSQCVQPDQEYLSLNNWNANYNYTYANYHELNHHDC
Conditions: protein: recombinant; tags: N-terminal GST; dsDNA, one strand shown. The method in brief: as §1

The next assay has as its target ELF4 (Homo sapiens, UniProt Q99607 1-663). To be noted: protein: recombinant; tags: N-terminal GST; dsDNA, one strand shown. The method in brief:
as §1

In a further assay the target is T3, ELK4 (Homo sapiens, UniProt P28324-2 1-405).
T3 sequence: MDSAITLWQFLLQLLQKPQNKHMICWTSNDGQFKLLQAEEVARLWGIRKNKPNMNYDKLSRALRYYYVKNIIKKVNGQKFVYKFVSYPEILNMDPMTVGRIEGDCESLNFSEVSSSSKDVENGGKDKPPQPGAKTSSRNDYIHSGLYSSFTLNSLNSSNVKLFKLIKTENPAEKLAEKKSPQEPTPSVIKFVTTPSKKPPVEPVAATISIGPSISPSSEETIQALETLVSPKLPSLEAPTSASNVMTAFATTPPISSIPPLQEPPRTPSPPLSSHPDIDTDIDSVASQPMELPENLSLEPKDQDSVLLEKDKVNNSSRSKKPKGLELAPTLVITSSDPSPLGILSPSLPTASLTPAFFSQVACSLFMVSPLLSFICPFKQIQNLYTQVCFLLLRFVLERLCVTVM
To be noted: protein: recombinant; tags: N-terminal GST; dsDNA, one strand shown. The method in brief: as §1

The next assay has as its target T4, ETV2 (Homo sapiens, UniProt O00321 1-342).
T4 sequence: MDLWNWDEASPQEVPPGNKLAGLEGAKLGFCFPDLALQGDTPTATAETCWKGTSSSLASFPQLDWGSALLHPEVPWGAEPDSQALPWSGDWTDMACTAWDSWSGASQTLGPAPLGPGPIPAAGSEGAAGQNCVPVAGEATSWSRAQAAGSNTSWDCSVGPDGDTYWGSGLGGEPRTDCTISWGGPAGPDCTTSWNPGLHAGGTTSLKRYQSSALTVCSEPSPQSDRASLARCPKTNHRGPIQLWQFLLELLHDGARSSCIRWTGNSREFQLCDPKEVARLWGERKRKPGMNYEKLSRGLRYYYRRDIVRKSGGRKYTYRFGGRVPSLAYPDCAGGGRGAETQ
To be noted: protein: recombinant; tags: N-terminal GST; dsDNA, one strand shown. The method in brief:
as §1

In a further assay the target is T5, ELF3 (Homo sapiens, UniProt P78545 1-371).
T5 sequence: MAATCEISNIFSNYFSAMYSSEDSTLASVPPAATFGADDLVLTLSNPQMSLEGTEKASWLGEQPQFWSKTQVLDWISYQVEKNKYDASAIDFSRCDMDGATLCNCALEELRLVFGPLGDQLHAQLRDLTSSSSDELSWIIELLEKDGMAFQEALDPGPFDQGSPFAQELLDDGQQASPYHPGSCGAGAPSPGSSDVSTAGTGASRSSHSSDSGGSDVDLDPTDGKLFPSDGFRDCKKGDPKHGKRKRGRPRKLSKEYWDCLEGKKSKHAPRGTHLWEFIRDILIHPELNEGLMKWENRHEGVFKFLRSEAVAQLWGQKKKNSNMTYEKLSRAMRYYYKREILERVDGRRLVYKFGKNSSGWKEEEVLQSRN
To be noted: protein: recombinant; tags: N-terminal GST; dsDNA, one strand shown. The method in brief: as §1

The next assay concerns the target CRX (Homo sapiens, UniProt O43186 1-299). Conditions: protein: recombinant; tags: N-terminal GST; dsDNA, one strand shown. The method in brief:
as §1

The target of a further assay is ETV1 (Homo sapiens, UniProt P50549 1-477). Conditions: protein: recombinant; tags: N-terminal GST; dsDNA, one strand shown. The method in brief: as §1
ETV1, sequence (P50549 whole entry): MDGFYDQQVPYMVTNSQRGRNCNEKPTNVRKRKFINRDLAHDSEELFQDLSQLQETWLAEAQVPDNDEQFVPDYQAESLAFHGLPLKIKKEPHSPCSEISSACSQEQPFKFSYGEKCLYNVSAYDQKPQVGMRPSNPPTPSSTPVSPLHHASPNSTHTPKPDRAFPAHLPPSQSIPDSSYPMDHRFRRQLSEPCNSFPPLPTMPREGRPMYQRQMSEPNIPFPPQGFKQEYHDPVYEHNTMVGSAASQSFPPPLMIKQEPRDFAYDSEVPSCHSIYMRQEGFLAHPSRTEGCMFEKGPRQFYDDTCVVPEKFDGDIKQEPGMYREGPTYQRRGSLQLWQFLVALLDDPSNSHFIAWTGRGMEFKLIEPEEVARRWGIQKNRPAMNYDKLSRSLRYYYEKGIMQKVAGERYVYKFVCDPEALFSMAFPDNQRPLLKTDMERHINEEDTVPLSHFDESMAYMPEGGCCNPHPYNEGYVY
For a further assay, the target named is T6, ERF (Homo sapiens, UniProt P50548 1-548).
T6 sequence: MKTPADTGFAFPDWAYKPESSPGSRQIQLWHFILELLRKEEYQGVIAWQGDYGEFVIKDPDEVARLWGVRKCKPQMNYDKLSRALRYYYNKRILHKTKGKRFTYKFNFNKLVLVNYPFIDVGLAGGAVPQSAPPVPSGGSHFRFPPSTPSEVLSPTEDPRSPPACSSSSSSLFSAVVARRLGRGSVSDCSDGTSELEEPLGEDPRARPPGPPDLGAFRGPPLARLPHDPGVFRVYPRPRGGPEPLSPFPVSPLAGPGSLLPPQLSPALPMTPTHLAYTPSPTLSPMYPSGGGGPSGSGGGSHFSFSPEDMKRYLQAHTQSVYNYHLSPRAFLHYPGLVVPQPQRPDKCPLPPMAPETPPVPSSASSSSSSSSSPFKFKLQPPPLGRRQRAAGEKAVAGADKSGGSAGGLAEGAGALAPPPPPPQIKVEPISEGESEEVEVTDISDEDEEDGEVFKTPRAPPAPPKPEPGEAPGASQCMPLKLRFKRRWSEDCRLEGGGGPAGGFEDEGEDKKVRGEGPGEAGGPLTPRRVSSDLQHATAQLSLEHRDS
To be noted: protein: recombinant; tags: N-terminal GST; dsDNA, one strand shown. The method in brief: as §1

In a further assay the target is T7, ETV3L (Homo sapiens, UniProt Q6ZN32 1-361).
T7 sequence: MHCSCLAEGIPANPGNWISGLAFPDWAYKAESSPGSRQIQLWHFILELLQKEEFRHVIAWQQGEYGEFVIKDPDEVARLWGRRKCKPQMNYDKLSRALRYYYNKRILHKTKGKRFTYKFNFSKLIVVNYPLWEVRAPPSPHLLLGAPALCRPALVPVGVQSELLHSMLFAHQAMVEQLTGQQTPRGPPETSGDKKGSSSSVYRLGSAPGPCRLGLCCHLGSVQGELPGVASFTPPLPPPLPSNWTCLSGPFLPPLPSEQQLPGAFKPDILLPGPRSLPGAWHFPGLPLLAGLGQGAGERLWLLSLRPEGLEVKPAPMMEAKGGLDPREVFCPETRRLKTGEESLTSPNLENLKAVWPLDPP
To be noted: protein: recombinant; tags: N-terminal GST; dsDNA, one strand shown. The method in brief: as §1

The next assay deals with T8, ETS2 (Homo sapiens, UniProt P15036 1-469).
T8 sequence: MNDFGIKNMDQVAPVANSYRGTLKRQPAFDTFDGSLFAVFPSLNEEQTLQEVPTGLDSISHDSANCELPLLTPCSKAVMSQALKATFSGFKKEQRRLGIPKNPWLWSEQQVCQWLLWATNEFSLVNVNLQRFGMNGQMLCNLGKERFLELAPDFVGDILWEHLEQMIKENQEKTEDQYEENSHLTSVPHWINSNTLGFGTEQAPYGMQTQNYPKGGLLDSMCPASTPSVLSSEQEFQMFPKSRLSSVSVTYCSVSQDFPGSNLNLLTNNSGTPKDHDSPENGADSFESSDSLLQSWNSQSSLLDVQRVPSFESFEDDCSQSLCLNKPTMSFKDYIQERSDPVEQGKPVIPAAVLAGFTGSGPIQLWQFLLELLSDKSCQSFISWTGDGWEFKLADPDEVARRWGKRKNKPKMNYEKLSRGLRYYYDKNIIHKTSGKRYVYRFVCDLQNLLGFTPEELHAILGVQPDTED
To be noted: protein: recombinant; tags: N-terminal GST; dsDNA, one strand shown. The method in brief:
as §1

The next assay concerns the target T9, SPDEF (Homo sapiens, UniProt O95238 1-335).
T9 sequence: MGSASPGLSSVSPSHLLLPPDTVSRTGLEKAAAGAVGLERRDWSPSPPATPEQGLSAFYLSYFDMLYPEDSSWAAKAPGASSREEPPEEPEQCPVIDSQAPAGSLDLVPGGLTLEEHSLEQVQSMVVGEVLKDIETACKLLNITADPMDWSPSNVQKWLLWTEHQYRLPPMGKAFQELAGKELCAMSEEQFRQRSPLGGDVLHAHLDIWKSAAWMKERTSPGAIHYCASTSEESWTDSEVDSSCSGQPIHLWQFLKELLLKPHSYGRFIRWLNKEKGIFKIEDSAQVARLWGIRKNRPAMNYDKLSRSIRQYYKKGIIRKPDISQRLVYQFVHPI
To be noted: protein: recombinant; tags: N-terminal GST; dsDNA, one strand shown. The method in brief:
as §1

The target of the next assay is T10, ETV7 (Homo sapiens, UniProt Q9Y603 1-341).
T10 sequence: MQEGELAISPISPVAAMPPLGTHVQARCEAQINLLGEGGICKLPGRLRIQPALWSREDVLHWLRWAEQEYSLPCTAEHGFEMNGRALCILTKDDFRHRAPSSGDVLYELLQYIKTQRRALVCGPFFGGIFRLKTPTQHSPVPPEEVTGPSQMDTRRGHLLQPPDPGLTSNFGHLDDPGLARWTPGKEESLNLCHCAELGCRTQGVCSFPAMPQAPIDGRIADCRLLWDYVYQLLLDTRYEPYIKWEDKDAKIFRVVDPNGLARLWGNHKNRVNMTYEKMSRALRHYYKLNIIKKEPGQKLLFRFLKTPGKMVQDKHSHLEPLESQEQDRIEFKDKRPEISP
To be noted: protein: recombinant; tags: N-terminal GST; dsDNA, one strand shown. The method in brief: as §1

The next assay has as its target T11, ELF5 (Homo sapiens, UniProt Q9UKW6-2 1-255).
T11 sequence: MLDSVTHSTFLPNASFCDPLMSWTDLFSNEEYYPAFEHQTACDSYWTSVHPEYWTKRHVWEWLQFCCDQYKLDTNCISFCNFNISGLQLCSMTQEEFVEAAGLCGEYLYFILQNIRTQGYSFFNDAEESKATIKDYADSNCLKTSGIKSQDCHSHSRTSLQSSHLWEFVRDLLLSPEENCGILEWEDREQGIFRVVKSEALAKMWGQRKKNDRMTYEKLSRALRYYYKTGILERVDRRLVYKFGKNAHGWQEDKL
Conditions: protein: recombinant; tags: N-terminal GST; dsDNA, one strand shown. The method in brief:
as §1

For the next assay, the target named is T12, ETV3 (Homo sapiens, UniProt P41162-2 1-143).
T12 sequence: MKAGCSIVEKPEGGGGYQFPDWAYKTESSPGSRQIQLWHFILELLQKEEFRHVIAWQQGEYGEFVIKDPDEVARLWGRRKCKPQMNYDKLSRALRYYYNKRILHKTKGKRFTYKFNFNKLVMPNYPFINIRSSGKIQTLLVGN
To be noted: protein: recombinant; tags: N-terminal GST; dsDNA, one strand shown. The method in brief: as §1

The next assay has as its target ETV6 (Homo sapiens, UniProt P41212 1-452). Conditions: protein: recombinant; tags: N-terminal GST; dsDNA, one strand shown. The method in brief: as §1

ELF4, sequence (Q99607 whole entry): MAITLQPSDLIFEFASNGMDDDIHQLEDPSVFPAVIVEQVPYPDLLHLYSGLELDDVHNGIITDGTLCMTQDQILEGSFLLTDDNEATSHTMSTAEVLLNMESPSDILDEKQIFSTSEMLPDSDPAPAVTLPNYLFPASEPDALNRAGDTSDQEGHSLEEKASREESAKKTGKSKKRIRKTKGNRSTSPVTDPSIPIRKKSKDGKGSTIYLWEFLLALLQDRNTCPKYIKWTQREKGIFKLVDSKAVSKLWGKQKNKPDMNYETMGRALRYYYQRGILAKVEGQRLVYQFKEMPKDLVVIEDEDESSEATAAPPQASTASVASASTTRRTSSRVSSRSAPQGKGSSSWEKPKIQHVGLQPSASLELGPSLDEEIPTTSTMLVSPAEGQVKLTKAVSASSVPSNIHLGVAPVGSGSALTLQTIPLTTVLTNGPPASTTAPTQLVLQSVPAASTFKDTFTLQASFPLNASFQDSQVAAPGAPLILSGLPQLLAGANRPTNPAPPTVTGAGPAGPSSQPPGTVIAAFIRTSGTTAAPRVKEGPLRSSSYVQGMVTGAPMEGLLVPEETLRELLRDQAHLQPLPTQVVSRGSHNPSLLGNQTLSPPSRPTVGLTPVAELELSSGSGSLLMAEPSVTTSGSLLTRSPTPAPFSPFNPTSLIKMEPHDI
ETV6, sequence (P41212 whole entry): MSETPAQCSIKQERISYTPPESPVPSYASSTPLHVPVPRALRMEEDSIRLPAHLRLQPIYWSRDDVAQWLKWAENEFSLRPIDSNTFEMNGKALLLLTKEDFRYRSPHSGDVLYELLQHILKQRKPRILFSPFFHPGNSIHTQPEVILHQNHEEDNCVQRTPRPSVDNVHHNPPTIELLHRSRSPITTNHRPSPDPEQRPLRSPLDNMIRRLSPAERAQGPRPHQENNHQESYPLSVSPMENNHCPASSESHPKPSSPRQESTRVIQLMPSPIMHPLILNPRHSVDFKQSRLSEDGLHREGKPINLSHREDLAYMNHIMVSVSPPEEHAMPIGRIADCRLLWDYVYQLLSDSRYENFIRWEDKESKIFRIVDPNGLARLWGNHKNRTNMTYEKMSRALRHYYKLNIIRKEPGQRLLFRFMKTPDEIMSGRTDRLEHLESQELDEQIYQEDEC
ETV5, sequence (P41161 whole entry): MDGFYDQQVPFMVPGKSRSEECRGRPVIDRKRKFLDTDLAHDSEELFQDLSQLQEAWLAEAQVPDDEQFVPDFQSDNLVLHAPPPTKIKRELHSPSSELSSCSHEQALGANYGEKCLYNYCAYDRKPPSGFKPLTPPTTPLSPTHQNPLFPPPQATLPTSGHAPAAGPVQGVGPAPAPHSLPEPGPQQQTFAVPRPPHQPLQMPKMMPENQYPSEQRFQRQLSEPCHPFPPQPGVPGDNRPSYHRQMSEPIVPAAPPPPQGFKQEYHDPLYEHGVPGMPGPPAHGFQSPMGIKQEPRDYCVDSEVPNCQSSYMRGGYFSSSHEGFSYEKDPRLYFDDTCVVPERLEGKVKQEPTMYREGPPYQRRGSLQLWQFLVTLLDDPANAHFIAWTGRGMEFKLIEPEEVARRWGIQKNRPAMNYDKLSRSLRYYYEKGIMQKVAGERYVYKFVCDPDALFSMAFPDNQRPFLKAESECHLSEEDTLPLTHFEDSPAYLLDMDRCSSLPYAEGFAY
HSF1, sequence (Q00613 whole entry): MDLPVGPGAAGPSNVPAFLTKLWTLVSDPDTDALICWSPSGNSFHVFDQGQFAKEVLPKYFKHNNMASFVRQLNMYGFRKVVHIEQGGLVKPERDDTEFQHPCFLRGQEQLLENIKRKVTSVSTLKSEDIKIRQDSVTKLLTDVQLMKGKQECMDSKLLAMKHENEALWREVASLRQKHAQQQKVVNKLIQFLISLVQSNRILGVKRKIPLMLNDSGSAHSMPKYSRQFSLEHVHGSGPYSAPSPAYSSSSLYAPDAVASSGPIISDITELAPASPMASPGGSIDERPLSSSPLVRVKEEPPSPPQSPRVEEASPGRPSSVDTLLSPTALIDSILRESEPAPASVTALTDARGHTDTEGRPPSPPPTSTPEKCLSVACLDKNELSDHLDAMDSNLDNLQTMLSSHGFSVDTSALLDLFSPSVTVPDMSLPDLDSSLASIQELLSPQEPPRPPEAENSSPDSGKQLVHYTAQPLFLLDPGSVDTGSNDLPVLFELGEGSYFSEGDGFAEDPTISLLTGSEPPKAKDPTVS
CRX, sequence (O43186 whole entry): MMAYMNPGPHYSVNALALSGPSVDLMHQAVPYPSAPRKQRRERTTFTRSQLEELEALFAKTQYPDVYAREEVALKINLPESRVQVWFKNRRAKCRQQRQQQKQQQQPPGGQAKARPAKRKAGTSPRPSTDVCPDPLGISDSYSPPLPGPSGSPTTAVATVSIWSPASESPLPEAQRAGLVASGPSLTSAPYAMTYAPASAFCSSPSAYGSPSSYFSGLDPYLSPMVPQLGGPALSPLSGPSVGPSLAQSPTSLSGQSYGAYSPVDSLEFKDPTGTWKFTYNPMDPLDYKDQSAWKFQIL

Regarding TATATC, the binding signal in the assay with FEV is 1.58 fold enrichment (6-mer frequency, TF over GST control); with ETV5, 1.6 fold enrichment (6-mer frequency, TF over GST control); with HSF1 it was 1.33 fold enrichment (6-mer frequency, TF over GST control); with SPIC, 1.67 fold enrichment (6-mer frequency, TF over GST control); with ELF4 it was 1.58 fold enrichment (6-mer frequency, TF over GST control); in the assay with ELK4, 1.53 fold enrichment (6-mer frequency, TF over GST control). In addition, the binding signal was 1.54 fold enrichment (6-mer frequency, TF over GST control) in the assay with ETV2; 1.36 fold enrichment (6-mer frequency, TF over GST control) with ELF3; 1.67 fold enrichment (6-mer frequency, TF over GST control) with CRX; 1.54 fold enrichment (6-mer frequency, TF over GST control) with ETV1; 1.61 fold enrichment (6-mer frequency, TF over GST control) with ERF; 1.56 fold enrichment (6-mer frequency, TF over GST control) in the assay with ETV3L. Moreover, the binding signal in the assay with ETS2 was 1.64 fold enrichment (6-mer frequency, TF over GST control); with SPDEF it was 2.19 fold enrichment (6-mer frequency, TF over GST control); in the assay with ETV7 it was 1.48 fold enrichment (6-mer frequency, TF over GST control); in the assay with ELF5 it was 1.66 fold enrichment (6-mer frequency, TF over GST control); with ETV3 it was 1.68 fold enrichment (6-mer frequency, TF over GST control); with ETV6, 1.5 fold enrichment (6-mer frequency, TF over GST control).
